Screens as filed in PubChem BioAssay.
USP17 block: inhibitors of human USP17 deubiquitinase; inhibition, % at 50 µM; 47,000 compounds, 6.5% hits; Ubiquitin carboxyl-terminal hydrolase 17-like protein 5 (Homo sapiens), A8MUK1; AID 1645855, 2021; purified USP17, Ub-rhodamine cleavage fluorescence, 3 h
USP28 block: inhibitors of human USP28 deubiquitinase | purified USP28, Ub-rhodamine cleavage fluorescence, 30 min | 47,000 compounds, 3% hits | AID 1645857, 2021 | inhibition, % at 25 µM
USP30 inh: inhibitors of human USP30 deubiquitinase; Ubiquitin carboxyl-terminal hydrolase 30 (Homo sapiens), Q70CQ3; purified USP30, Ub-rhodamine cleavage fluorescence; inhibition, % at 25 µM; 47,000 compounds, 5.3% hits
OTUD3 inh: inhibitors of human OTUD3 deubiquitinase; OTU domain-containing protein 3 (Homo sapiens), Q5T2D3; purified OTUD3, Ub-rhodamine fluorescence, 2 h; inhibition, % at 25 µM; 47,000 compounds, 0.7% hits; AID 1645858, 2021
Target sequence (Q5T2D3 whole entry, looked up, the tested form may be a part): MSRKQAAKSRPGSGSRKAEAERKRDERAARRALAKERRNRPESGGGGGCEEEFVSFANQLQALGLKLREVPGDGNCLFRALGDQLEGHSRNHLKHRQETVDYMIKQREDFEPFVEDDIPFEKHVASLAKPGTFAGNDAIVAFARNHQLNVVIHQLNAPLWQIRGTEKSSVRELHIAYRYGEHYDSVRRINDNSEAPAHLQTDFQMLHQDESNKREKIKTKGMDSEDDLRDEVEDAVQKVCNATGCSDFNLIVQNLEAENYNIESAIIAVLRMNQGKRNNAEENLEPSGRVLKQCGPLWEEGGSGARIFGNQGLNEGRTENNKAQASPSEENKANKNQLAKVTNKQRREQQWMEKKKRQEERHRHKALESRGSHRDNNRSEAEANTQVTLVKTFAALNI
A number is an active result; 0 = inactive; - = no result given. Rows were chosen to be rich in hits. Some 11% of all compounds tested hit in one or more screens of this group. Rule as the data show it: active = inhibition above about 30%; inactive = the rest.

SMILES	USP17 block	USP28 block	USP30 inh	OTUD3 inh
CC1=C(O)[C@@H](O)[C@@H]2O[C@@H]2C1=O	0	0	0	0
CCCNC(=O)C1CCN(c2nccc(-n3nc(C)cc3C)n2)CC1	0	0	0	0
CCC1OC(O)(C(C)C(O)C(C)C2OC(=O)/C(C)=C/C(C)=CC(C)C(O)C(C)C/C(C)=C/C=C/C2OC)CC(OC(=O)/C=C/C(=O)NC2=C(O)CCC2=O)C1C (stereo not drawn)	74	34	0	32
Cc1ccc(NC(=O)C2CCC(CNS(=O)(=O)c3ccc4c(c3)C(C)(C)C(=O)N4C)CC2)cc1C (stereo not drawn)	0	0	0	0
COc1ccc(C2CC(=O)C3=C(C2)Nc2ccccc2N(C(=O)C2CC2)C3c2cccc(F)c2)cc1 (stereo not drawn)	0	0	0	0
COc1ccc(-c2cnn(-c3ccc(NC(=O)Nc4cccc(C(F)(F)F)c4)cc3)c2)cc1	-	0	0	0
CCCNc1cc(-c2ccccc2)nc2nc(-c3cccnc3)nn12	54	0	0	0
Cc1cccc(Nc2nc(C)c(C(=O)NCc3ccccn3)s2)n1	0	0	0	0
O=C(c1ccc(N2CCc3ccccc32)nn1)N1CCc2ccccc21	52	0	0	0
Cc1cc(C)n2nc(CNc3cccc(Cl)c3)nc2n1	0	73.5	0	0
Cc1nc(NCc2ccc(Cl)cc2)cc(-c2cncc(-c3cccs3)c2)n1	35	0	0	0
COc1ccc(Cn2cc(-c3ccc(Cl)cc3)cc(C#N)c2=O)cc1	0	0	41.5	0
Cc1ccc(S(=O)(=O)Nc2ccc3[nH]cc(Cl)c3c2)cc1	49	44	39	0
Cc1sc2nc(CN3CCN(c4ccccc4)CC3)nc(N)c2c1C	0	0	0	0
CC(=O)N(Cc1nn(C)c2c1CN(S(=O)(=O)c1ccccc1)CC2)c1ccccc1	0	0	0	0
COc1ccc(Cl)cc1-c1nc(-c2ccc(=O)[nH]c2)no1	0	0	0	0
CN(C)c1ccc(C2c3ccccc3C=CN2C(=O)c2ccccc2)cc1 (stereo not drawn)	0	0	0	0
CC(C)Cc1nc2sc3c(SCc4ccc(Br)cc4)ncnc3c2c2c1COC(C)(C)C2	0	0	0	0
O=S1(=O)NC(=NCCc2ccc(Cl)cc2)c2ccccc21	35	0	0	0
COc1ccc(C(=O)Nc2ccccc2C(=O)NC(Cc2ccc(O)cc2)C(=O)NNC(=O)Cc2ccc(OC)c(OC)c2)cc1 (stereo not drawn)	31.3	0	30.8	0
COCC(=O)N1C[C@@H]2C[C@]2(c2ccccc2)C(=O)c2ccccc21	0	0	0	0
Cc1cc(NS(=O)(=O)c2ccc(NC(=O)COc3ccc(Cl)cc3)cc2)no1	0	0	0	0
COc1ccccc1CC(=O)N1CCC(c2nn(CCN)c3nccnc23)C1 (stereo not drawn)	0	0	35	0
COc1ccc(S(=O)(=O)c2c[nH]c3ccc(C)cc3c2=O)cc1Cl	37	0	0	0
COc1ccccc1CNC(=O)c1c(O)c2cnn(-c3cccc(C)c3)c2[nH]c1=O	39	76	0	0
SMILES	USP17 block	USP28 block	USP30 inh	OTUD3 inh
COc1cc(CCC(=O)N(C)C(c2ccccc2)c2ccccc2)cc(OC)c1OC	0	0	0	0
Cc1ccc(NC(=O)Cn2cccc2-c2nnc(C3CC3)o2)c(C)c1	0	0	34	0
O=C(Nc1cccc(F)c1)C1=NOC2(CCNC2)C1 (stereo not drawn)	0	0	0	0
COc1ccc(OC)c(CCNC(=O)C2CCN(c3nc4ccccc4[nH]3)CC2)c1	0	0	0	0
CCOc1ccccc1C(=O)N1CCCCC1c1nncn1CC1CC1 (stereo not drawn)	0	0	0	0
CN(C)CCCN(C(=O)c1cc2ccccc2oc1=O)c1nc2ccc(F)cc2s1	55	44	79	0
O=C1NC2(CCN(S(=O)(=O)c3ccc(F)c(F)c3)CC2)Nc2ccccc21	0	0	0	0
COc1ccc(NS(=O)(=O)c2ccc(C(=O)Nc3cccc(C(C)=O)c3)cc2)cc1	45.7	0	0	0
Cc1ccc(Sc2c(-c3ccccc3)c3cc(Cl)ccc3[nH]c2=O)cc1	0	0	0	0
COc1ccc(CC(=O)Nc2nc3c(s2)CCC3)cc1	0	0	0	0
Cc1ccc(-c2nccn3cc(C(=O)NCCc4ccccn4)nc23)cc1	0	0	0	0
COc1ccc(Cn2c(=O)[nH]c3cc(C(=O)NCCCN4CCN(c5cccc(Cl)c5)CC4)ccc3c2=O)cc1	50.6	0	46.2	0
C=C1CCC[C@]2(C)C[C@H]3OC(=O)C(CN4CCCCC4CC)[C@H]3CC12 (stereo partly drawn)	0	0	40	0
COc1ccc(-c2nc(CNC(=O)Cc3ccc(Cl)cc3)cs2)cc1	35.5	0	0	0
CCOc1ccc(Cc2nc(-c3ccc4nnc(C)n4c3)no2)cc1	0	0	0	0
Cn1nc(-c2ccccc2F)c2cc(C(=O)NCCc3ccc(S(N)(=O)=O)cc3)sc21	0	0	31.9	0
CC(OC(=O)c1ccc2c(c1)CCC2)C(=O)Nc1sccc1C(N)=O (stereo not drawn)	0	0	0	0
O=C(NC1CCC1)c1c2c(-c3ccncc3)ncnc2n2ccccc12	68	-	-	0
CS(=O)(=O)N1CCC2(CC1)CN(C(=O)c1cccc3[nH]ccc13)Cc1ccccc1O2	0	0	0	0
O=C(c1cccnc1)N1C[C@H]2C[C@H]3[C@](C1)(CN(Cc1ccccc1)S3(=O)=O)O2	0	0	0	0
O=C(CC1CCCCC1)Nc1cc(F)c2nc(N3CCOCC3)ccc2c1	40.3	0	0	0
COc1ccc(Cn2c3c(c(=O)[nH]c2=O)CN(CCc2ccccc2)CN3)cc1	0	0	0	0
COc1ccccc1NC(=O)Nc1ccc2sc(NC(=O)C3CCCCC3)nc2c1	0	0	31	0
O=C(CN1CCCCC1)Nc1nc(-c2ccc3c(c2)CCN3C(=O)C2CC2)cs1	31	0	0	0
Clc1ccc2c(Nc3ccc4c(c3)OCO4)ccnc2c1	56	43	53	0
SMILES	USP17 block	USP28 block	USP30 inh	OTUD3 inh
NS(=O)(=O)c1cccc(NS(=O)(=O)c2ccc(/C=C/C(=O)OCC(=O)c3ccc(Br)cc3)cc2)c1	0	59	0	0
COc1ccc(OC)c(NC(=O)c2nc(C3CCC3)oc2C)c1	0	0	30.8	0
CCC(C)NC(=O)c1cc2c(=O)n3cccc(C)c3nc2n1Cc1ccccc1 (stereo not drawn)	0	0	0	0
O=C(OCC(=O)N1CCC(Cc2ccccc2)CC1)c1ccc(N2CCCC2=O)cc1	0	43	0	0
CC(=O)O[C@@H](C/C=C(\C)C(=O)O)[C@@H](C)[C@H]1C[C@H](OC(C)=O)[C@@]2(C)C3=CC[C@H]4C(C)(C)[C@H](OC(C)=O)CC[C@]4(C)C3=CC[C@]12C	100	100	101	92
O=C(COc1ccccc1-c1nnc(-c2ccccc2)o1)NCCc1ccco1	35	0	0	0
O=C(OC(C(=O)c1c[nH]c2ccccc12)c1ccccc1)c1cccc(Oc2ccccc2)c1 (stereo not drawn)	0	0	0	0
CCc1nc(SCc2ccccc2C)c2oc3ccccc3c2n1	0	0	32.0	0
O=C1CCCN1CCCNc1ncnc2onc(-c3ccc(F)cc3)c12	0	0	0	0
Cc1nn(-c2ccc(N3CCN(C(=O)COc4ccccc4)CC3)nn2)c(C)c1C	-	0	0	0
CC(C)Oc1ccc(C(=O)CN2C(=O)COc3ccccc3C2=O)cc1Cl	0	0	0	0
CCc1ccc(NC(=O)c2nnn(-c3cccc(F)c3)c2C)cc1	0	0	0	0
